Test systems include BT-549 breast; MDA-MB-435 melanoma; SW-620 colon; MCF7 breast; HCT-116 colon; HCC-2998 colon; KM12 colon.
Assay in all cases: NCI-60 one-dose screen, 48 h (100 = growth as untreated, 0 = no growth, -100 = all killed)
What all share (details): 10 µM unless noted

Each structure is given as a SMILES string. Compounds without any hit were thinned out: in the full panel of roughly 83,000, 20% have a hit.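 Growth was measured after 48 h exposure to one concentration of compound in 96-well plates. Values under 10 count as active.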 Values without a mark were called inactive. Calls of active or inactive are those of the source.

As to `CC(=O)Nc1ccc2c(c1)Cc1cc(F)ccc1-2`, the growth in the test with BT-549 breast was 93.8%; in the test on MDA-MB-435 melanoma it was 107%; with SW-620 colon it was 105%; with MCF7 breast, 82.2%; with HCT-116 colon, 102%; with HCC-2998 colon it was 94.3%. For the same compound, in the test with KM12 colon, the growth was 95.6%.

For the compound `O=C(Nc1cc(Nc2ncccc2-c2ncnc3nc[nH]c23)ccc1F)c1cc(C(F)(F)F)cc(C(F)(F)F)c1`, the growth is -25.2% (active) in the test on BT-549 breast; 6.76% (active) in the test with MDA-MB-435 melanoma; 13.1% in the test with SW-620 colon; -2.67% (active) with MCF7 breast; -43% (active) in the test on HCT-116 colon; -83.4% (active) with HCC-2998 colon. Further, the growth in the test on KM12 colon is -55.9% (active).

Turning to `COc1ccc(-n2cc(COc3ccc4c5ccnc(C)c5n(CC(C)C)c4c3)nn2)cc1`, the growth in the test on BT-549 breast was 66%; in the test with MDA-MB-435 melanoma it was 87.3%; with SW-620 colon, 78.9%; with MCF7 breast it was 54.3%; with HCT-116 colon, 50.5%; in the test on HCC-2998 colon, 85.1%. For the same compound, the growth in the test with KM12 colon is 80.2%.

Regarding `CN(C)CSc1nc2ccccc2s1`, the growth in the test on BT-549 breast was 81.1%; in the test on MDA-MB-435 melanoma it was 99.9%; in the test with SW-620 colon, 104%; with MCF7 breast, 87.3%; in the test with HCT-116 colon it was 89.7%; with HCC-2998 colon it was 97.7%. In the test with KM12 colon, the growth is 98.3%.

Regarding `CC1=C(CCCOC(=O)NCCCl)C2=C(C)C3(CC3)[C@@](C)(O)C(=O)C2=C1`, the growth in the test with BT-549 breast is 17.5%; in the test with MDA-MB-435 melanoma, 84.8%; in the test with SW-620 colon, 80.3%; with MCF7 breast, 29.8%; in the test on HCT-116 colon it was 28.2%; in the test on HCC-2998 colon, 28.8%. In addition, the growth in the test on KM12 colon was 79.2%.

With `CCCCc1nc(Cl)c(C2CC(c3ccc(Cl)cc3)=NN2c2cc(Cl)cc(Cl)c2)[nH]1` (centres undefined), the growth in the test on BT-549 breast is 72%; in the test on MDA-MB-435 melanoma, 83.2%; in the test on SW-620 colon it was 16.8%; in the test on MCF7 breast it was 85.1%; with HCT-116 colon, 63.9%; in the test with HCC-2998 colon it was 102%. The growth in the test with KM12 colon is 89%.

Regarding `CCC1=C[C@H]2CN(CCc3c([nH]c4ccccc34)[C@@](C(=O)OC)(c3cc4c(cc3OC)N(C)[C@H]3[C@@](O)(C(=O)OC)[C@H](OC(C)=O)[C@]5(CC)[C@@H]6C[C@@H]6CN6CC[C@]43[C@@H]65)C2)C1`, the growth was 16.1% in the test with BT-549 breast; -32.6% (active) in the test on MDA-MB-435 melanoma; 29.2% in the test with SW-620 colon; 7.76% (active) in the test with MCF7 breast; 4.74% (active) with HCT-116 colon; 22.2% in the test with HCC-2998 colon. Also, the growth in the test on KM12 colon is 16.2%.

Take `COc1cc(NC(=O)c2cc(O)c(C/C=C(\C)CCC=C(C)C)c(O)c2)cc2c1O[C@]1(C)CC[C@@H](O)C(C)(C)[C@H]1C2`: the growth is 0.27% (active) in the test on BT-549 breast; 10.2% in the test on MDA-MB-435 melanoma; 9.02% (active) with SW-620 colon; 8.42% (active) in the test with MCF7 breast; 10.8% in the test on HCT-116 colon; 16.4% with HCC-2998 colon. The growth with KM12 colon is 7.44% (active).

As to `Cc1cnc(-c2ccc(-c3ccc(NC(=O)Nc4c(F)cc(F)cc4F)cc3F)c3c2C(=O)NC3)[nH]1`, the growth was 55.8% in the test with BT-549 breast; 14.2% in the test with MDA-MB-435 melanoma; 10.1% in the test on SW-620 colon; 22.1% in the test with MCF7 breast; 14.2% with HCT-116 colon; 60.5% with HCC-2998 colon. Also, the growth in the test on KM12 colon is 11.7%.

For the compound `O=CN1N=C(c2ccc3c(c2)OCO3)CC1c1cccc(Nc2ccnc3cc(C(F)(F)F)ccc23)c1` (centres undefined), the growth in the test on BT-549 breast was 75%; in the test with MDA-MB-435 melanoma, 40.6%; with SW-620 colon, 95.1%; in the test on MCF7 breast it was 68.2%; with HCT-116 colon, 74.5%; in the test on HCC-2998 colon, 93.6%. Further, the growth with KM12 colon is 66.6%.

For `Cc1cccc(C)c1Nc1nnc(-c2ccc(F)cc2)o1`, the growth in the test on BT-549 breast is 107%; in the test on MDA-MB-435 melanoma, 103%; with SW-620 colon it was 98.1%; in the test on MCF7 breast, 96.6%; in the test on HCT-116 colon it was 101%; in the test on HCC-2998 colon, 99.4%. Also, in the test with KM12 colon, the growth is 89.2%.

With `Cc1cccc(C)c1NCc1nnc(-c2ccc(O)cc2)o1`, the growth in the test on BT-549 breast was 97.1%; in the test on MDA-MB-435 melanoma it was 99.1%; in the test on SW-620 colon, 100%; in the test on MCF7 breast, 90.6%; in the test on HCT-116 colon, 102%; with HCC-2998 colon it was 100%. In addition, in the test with KM12 colon, the growth is 97%.

In the case of `COc1cc(C2=NN(c3ccccc3)C(c3cccc(Nc4ccnc5cc(C(F)(F)F)ccc45)c3)C2)cc(OC)c1OC` (centres undefined), the growth in the test with BT-549 breast was 114%; in the test on MDA-MB-435 melanoma, 104%; in the test with SW-620 colon it was 94.8%; in the test with MCF7 breast it was 80.6%; in the test on HCT-116 colon, 89.7%; in the test on HCC-2998 colon, 90%. The growth with KM12 colon was 88.1%.

Turning to `C=CCn1c(SCC(=O)Nc2ccc(C(=O)/C=C/c3cc(OC)c(OC)c(OC)c3)cc2)nnc1-c1ccc(Cl)cc1`, the growth is 10.4% in the test with BT-549 breast; 5.58% (active) with MDA-MB-435 melanoma; 11.8% with SW-620 colon; -3.5% (active) in the test on MCF7 breast; -62.2% (active) with HCT-116 colon; -8.4% (active) with HCC-2998 colon. In addition, in the test on KM12 colon, the growth is 9.43% (active).

With `O=C(/C(=C/c1ccc([N+](=O)[O-])cc1)SCc1ccc(F)cc1)c1ccc(Cl)cc1`, the growth with BT-549 breast is 84.9%; in the test on MDA-MB-435 melanoma, 43.9%; in the test on SW-620 colon it was 1.44% (active); in the test on MCF7 breast, -21.8% (active); in the test with HCT-116 colon, 0.116% (active); in the test on HCC-2998 colon, 84.3%. In addition, the growth with KM12 colon was 19.5%.

Regarding `COc1ccc(N(C)c2nc(Cl)nc3ccn(C)c23)cc1`, the growth in the test on BT-549 breast is -4.36% (active); in the test with MDA-MB-435 melanoma, -26.4% (active); with SW-620 colon, 21.9%; in the test on MCF7 breast it was 13.6%; in the test with HCT-116 colon it was -7.01% (active); in the test with HCC-2998 colon it was 15.8%. Moreover, in the test on KM12 colon, the growth was 5.77% (active).

Consider `N#Cc1c(-c2ccc(F)cc2)c(C#N)c2c(C#N)c(N)nn2c1N`, for which the growth in the test on BT-549 breast is 95.9%; with MDA-MB-435 melanoma, 101%; in the test with SW-620 colon, 107%; with MCF7 breast, 96.7%; with HCT-116 colon, 92.5%; in the test on HCC-2998 colon, 90.3%. In addition, the growth in the test on KM12 colon was 94.1%.

The values above are taken from PubChem BioAssay (NCI).
